By AC50 is commonly meant the concentration giving half of the maximal activity seen.

Inconclusive results are not listed. Calls of active or inactive are those of the source. How the source made its calls: active means hit-call score of the fitted dose curve at least 0.9, where 1 is the maximum; inconclusive means response in the unintended direction; inactive means score below 0.9.

In PubChem BioAssay (EPA / NIEHS) one finds outcome and AC50 data, which are given here for 13 molecules.

Experiment [1] concerns the target human Thromboxane A2 Receptor (TXA2), TBXA2R (gene 6915) (UniProt P21731). Nature of the experiment: NVS_GPCR_hTXA2: NovaScreen (NVS) G Protein-Coupled Receptor Assay for human Thromboxane A2 Receptor (TXA2) (AID 2283282).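 Further: actives reduce bound radioligand signal relative to DMSO baseline.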 The gist of the method:
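Screening ran at 25 uM in duplicate, with concentration series for confirmed actives. Each test measures radioligand binding to human platelet protein after 1 h, cell-free, using filter-based scintillation detection of signal loss relative to DMSO.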

Experiment [2] has as its target Muscarinic acetylcholine receptor M1 (Homo sapiens) (UniProt P11229). The experiment can be described thus: NVS_GPCR_hM1: NovaScreen (NVS) G Protein-Coupled Receptor Assay for human Muscarinic, M1 Receptor (AID 2283270). The gist of the method: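 Actives from a duplicate 25 uM single-point screen were retested in concentration series. Binding measured as displacement of a radioligand from CHO-derived receptor preparation, 1 h incubation, filtration and scintillation counting, analysed as signal loss against DMSO.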

The target in experiment [3] is Muscarinic acetylcholine receptor M3 (Homo sapiens) (UniProt P20309). The experiment can be described thus: NVS_GPCR_hM3: NovaScreen (NVS) G Protein-Coupled Receptor Assay for human Muscarinic, M3 Receptor (AID 2283272). The gist of the method: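 Radioligand displacement binding on human M3 receptor in CHO-derived membranes, 1 h incubation, filter-based scintillation counting. Primary screen in duplicate at 25 uM; actives followed up in concentration series; loss of signal versus DMSO.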

The target in experiment [4] is Muscarinic acetylcholine receptor M2 (Homo sapiens) (UniProt P08172). Nature of the experiment: NVS_GPCR_hM2: NovaScreen (NVS) G Protein-Coupled Receptor Assay for human Muscarinic, M2 Receptor (AID 2283273). Summed up:
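CHO-expressed human M2 receptor preparation, competitive displacement of a radioligand read by filter-based scintillation counting after 1 h. Single 25 uM duplicate screen, then concentration-response follow-up of actives; DMSO baseline.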

For experiment [5], the target named is human Muscarinic, M4 Receptor, CHRM4 (gene 1132) (UniProt P08173). Nature of the experiment: NVS_GPCR_hM4: NovaScreen (NVS) G Protein-Coupled Receptor Assay for human Muscarinic, M4 Receptor (AID 2283274). Summed up: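 Filter-based scintillation counting of radioligand bound to CHO-expressed human M4 preparations after 1 h; loss of signal fitted versus DMSO. Initial duplicate testing at 25 uM, concentration-response follow-up for actives.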

The target in experiment [6] is Muscarinic acetylcholine receptor M5 (Homo sapiens) (UniProt P08912). The experiment can be described thus: NVS_GPCR_hM5: NovaScreen (NVS) G Protein-Coupled Receptor Assay for human Muscarinic, M5 Receptor (AID 2283275). Summed up:
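Chemicals passing a primary duplicate screen at 25 uM were run as singleton concentration series, maximum 50 uM. Displacement of a specific radioligand from CHO-extracted receptor was read by filter scintillation after 1 h, relative to DMSO.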

Experiment [7] addresses human Dopamine Receptor D4.4 (DRD4.4), DRD4 (gene 1815) (UniProt P21917). Nature of the experiment: NVS_GPCR_hDRD4.4: NovaScreen (NVS) G Protein-Coupled Receptor Assay for human Dopamine Receptor D4.4 (DRD4.4) (AID 2283264). Summed up:
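Filter-binding assay with a tritiated or iodinated ligand, cell-free receptor prepared from CHO, 1 hour. Loss of bound radioactivity versus DMSO; single 25 uM duplicate screen, then concentration-response for actives.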

In experiment [8] the target is human Dopamine Receptor D2 (DRD2), DRD2 (gene 1813) (UniProt P14416). Nature of the experiment: NVS_GPCR_hDRD2s: NovaScreen (NVS) G Protein-Coupled Receptor Assay for human Dopamine Receptor D2 (DRD2) (AID 2283266). Summed up: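 Test compound (25 uM, duplicate in the primary screen; concentration series at follow-up) competed with radioligand for human DRD2 in CHO-derived membrane protein. Filter-based scintillation counting was done 1.5 hours after dosing, with loss of signal analysed against DMSO.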

The target in experiment [9] is human Histamine 1 Receptor (H1), HRH1 (gene 3269) (UniProt P35367). The experiment can be described thus: NVS_GPCR_hH1: NovaScreen (NVS) G Protein-Coupled Receptor Assay for human Histamine 1 Receptor (H1) (AID 2283268). Summed up:
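Filter-based scintillation detection of radioligand binding to human H1, 1 h incubation; chemicals screened in duplicate at 25 uM, then concentration-response; signal loss relative to DMSO taken as activity.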

Experiment [10] deals with D(1A) dopamine receptor (Homo sapiens) (UniProt P21728). Nature of the experiment: NVS_GPCR_hDRD1: NovaScreen (NVS) G Protein-Coupled Receptor Assay for human Dopamine Receptor D1 (DRD1) (AID 2283269). The gist of the method: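 Cell-free competition with radioligand, filter-trapped and scintillation-counted 1 h post-dose, using HEK293-derived human D1 preparation. Duplicate single-point testing at 25 uM first, then concentration series for actives; DMSO served as baseline, loss-of-signal scored.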

Experiment [11] addresses human Neurotensin Receptor (NTS), NTSR1 (gene 4923) (UniProt P30989). The experiment can be described thus: NVS_GPCR_hNTS: NovaScreen (NVS) G Protein-Coupled Receptor Assay for human Neurotensin Receptor (NTS) (AID 2283279). The gist of the method:
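Compounds competed with a radiolabelled ligand for binding to CHO-derived human neurotensin receptor; bound signal counted after filtration, 1 h. Screened first at a single concentration of 25 uM in duplicate, then concentration series to 50 uM maximum for actives.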

The target in experiment [12] is human Opioid Receptor Delta 1 (Opiate D1), OPRD1 (gene 4985) (UniProt P41143). The experiment can be described thus: NVS_GPCR_hOpiate_D1: NovaScreen (NVS) G Protein-Coupled Receptor Assay for human Opioid Receptor Delta 1 (Opiate D1) (AID 2283280). Summed up:
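Membrane preparations from CHO cells bearing the human receptor were incubated 1 h with test chemical, and bound radioligand was counted after filtration. Actives from 25 uM duplicate screening were retested in concentration-response.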

Experiment [13] concerns the target human Neurokinin, NK2 Receptor, TACR2 (gene 6865) (UniProt P21452). Nature of the experiment: NVS_GPCR_hNK2: NovaScreen (NVS) G Protein-Coupled Receptor Assay for human Neurokinin, NK2 Receptor (AID 2283278).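 Further: actives reduce bound radioligand signal relative to DMSO baseline.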 The gist of the method: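 Cell-free radioligand binding using receptor protein extracted from CHO cells; readings taken 4 hours after chemical dosing by filter-based scintillation counting. Primary screen ran single concentration (25 uM) in duplicate; actives followed up in concentration series, loss-of-signal versus DMSO baseline.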

Experiment [14] concerns the target human Endothelin Receptor Type A (ETA), EDNRA (gene 1909) (UniProt P25101). Nature of the experiment: NVS_GPCR_hETA: NovaScreen (NVS) G Protein-Coupled Receptor Assay for human Endothelin Receptor Type A (ETA) (AID 2283265). The gist of the method: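 Binding of radioligand to membrane protein extracted from SH-SY5Y cells was read by filtration and scintillation after 3 h. Compounds were screened at 25 uM in duplicate, with hits followed up in singleton concentration series to 50 uM.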

Experiment [15] has as its target human Endothelin Receptor Type B (ETB), EDNRB (gene 1910) (UniProt P24530). Nature of the experiment: NVS_GPCR_hETB: NovaScreen (NVS) G Protein-Coupled Receptor Assay for human Endothelin Receptor Type B (ETB) (AID 2283267). Summed up:
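Filter-based scintillation readout of radioligand displacement, 4 h, using membranes from human astrocytoma cells. Actives from a 25 uM duplicate screen were retested in concentration-response (top 50 uM) relative to DMSO baseline.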

Experiment [16] deals with human Neuropeptide Receptor Y1 (NPY1), NPY1R (gene 4886) (UniProt P25929). Nature of the experiment: NVS_GPCR_hNPY1: NovaScreen (NVS) G Protein-Coupled Receptor Assay for human Neuropeptide Receptor Y1 (NPY1) (AID 2283276). Summed up:
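Displacement of specific radioligand from NPY1 receptor of SK-N-MC origin, read by filtration and scintillation after 1 h. Compounds first tested at 25 uM in duplicate, then actives in concentration series; signal loss relative to DMSO.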

Experiment [17] has as its target Neuropeptide Y receptor type 2 (Homo sapiens) (UniProt P49146). The experiment can be described thus: NVS_GPCR_hNPY2: NovaScreen (NVS) G Protein-Coupled Receptor Assay for human Neuropeptide Receptor Y2 (NPY2) (AID 2283277). The gist of the method:
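Chemicals were first tested in duplicate at 25 uM, then actives in singleton concentration series to 50 uM. Tracer binding to SK-N-MC-derived protein measured cell-free after 1 h via filter scintillation; signal loss relative to DMSO.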

In experiment [18] the target is human Orphanin, Opioid Related Nociceptin Receptor 1 (ORL1), OPRL1 (gene 4987) (UniProt P41146). The experiment can be described thus: NVS_GPCR_hORL1: NovaScreen (NVS) G Protein-Coupled Receptor Assay for human Orphanin, Opioid Related Nociceptin Receptor 1 (ORL1) (AID 2283283). The gist of the method: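 Cell-free binding using HEK293-derived receptor protein: radioligand displacement measured by filter scintillation 1 hour after dosing. Primary testing at 25 uM in duplicate, followed by singleton concentration series up to 50 uM; DMSO served as negative control.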

Chain of human Thromboxane A2 Receptor (TXA2), TBXA2R (gene 6915) (P21731 whole entry, looked up): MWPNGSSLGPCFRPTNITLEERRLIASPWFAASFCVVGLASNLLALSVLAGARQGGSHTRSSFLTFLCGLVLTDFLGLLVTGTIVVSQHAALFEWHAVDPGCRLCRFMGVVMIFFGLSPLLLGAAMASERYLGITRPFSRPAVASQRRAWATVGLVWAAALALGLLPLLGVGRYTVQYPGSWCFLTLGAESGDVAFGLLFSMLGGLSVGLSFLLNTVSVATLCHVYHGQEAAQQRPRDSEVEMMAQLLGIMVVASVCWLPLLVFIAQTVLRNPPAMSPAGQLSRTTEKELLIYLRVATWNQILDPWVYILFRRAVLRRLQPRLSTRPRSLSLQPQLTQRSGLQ
Chain of human Dopamine Receptor D4.4 (DRD4.4), DRD4 (gene 1815) (P21917 whole entry, looked up): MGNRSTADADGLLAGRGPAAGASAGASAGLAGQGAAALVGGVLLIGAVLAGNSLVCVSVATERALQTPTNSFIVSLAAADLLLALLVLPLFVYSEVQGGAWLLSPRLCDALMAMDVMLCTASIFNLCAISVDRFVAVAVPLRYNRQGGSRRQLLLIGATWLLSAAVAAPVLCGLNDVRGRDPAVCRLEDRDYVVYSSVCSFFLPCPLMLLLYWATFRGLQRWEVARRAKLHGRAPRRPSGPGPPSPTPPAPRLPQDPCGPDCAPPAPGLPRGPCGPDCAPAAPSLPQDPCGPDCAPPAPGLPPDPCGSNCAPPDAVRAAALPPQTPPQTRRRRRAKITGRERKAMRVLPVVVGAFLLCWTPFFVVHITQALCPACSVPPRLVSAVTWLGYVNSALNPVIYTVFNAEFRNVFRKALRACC
Chain of human Muscarinic, M4 Receptor, CHRM4 (gene 1132) (P08173 whole entry, looked up): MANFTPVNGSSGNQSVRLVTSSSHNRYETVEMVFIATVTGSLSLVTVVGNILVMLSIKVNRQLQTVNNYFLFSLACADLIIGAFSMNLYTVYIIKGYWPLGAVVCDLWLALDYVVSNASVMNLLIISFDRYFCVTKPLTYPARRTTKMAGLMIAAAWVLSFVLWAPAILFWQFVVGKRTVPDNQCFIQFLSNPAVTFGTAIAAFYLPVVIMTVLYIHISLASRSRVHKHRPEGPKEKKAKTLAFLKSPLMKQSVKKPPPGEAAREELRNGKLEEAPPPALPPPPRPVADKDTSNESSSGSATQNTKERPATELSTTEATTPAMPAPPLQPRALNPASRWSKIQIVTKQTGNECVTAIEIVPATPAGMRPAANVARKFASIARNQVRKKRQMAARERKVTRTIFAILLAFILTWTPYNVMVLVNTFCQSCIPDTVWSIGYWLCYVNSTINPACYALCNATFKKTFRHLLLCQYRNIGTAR
Chain of human Opioid Receptor Delta 1 (Opiate D1), OPRD1 (gene 4985) (P41143 whole entry, looked up): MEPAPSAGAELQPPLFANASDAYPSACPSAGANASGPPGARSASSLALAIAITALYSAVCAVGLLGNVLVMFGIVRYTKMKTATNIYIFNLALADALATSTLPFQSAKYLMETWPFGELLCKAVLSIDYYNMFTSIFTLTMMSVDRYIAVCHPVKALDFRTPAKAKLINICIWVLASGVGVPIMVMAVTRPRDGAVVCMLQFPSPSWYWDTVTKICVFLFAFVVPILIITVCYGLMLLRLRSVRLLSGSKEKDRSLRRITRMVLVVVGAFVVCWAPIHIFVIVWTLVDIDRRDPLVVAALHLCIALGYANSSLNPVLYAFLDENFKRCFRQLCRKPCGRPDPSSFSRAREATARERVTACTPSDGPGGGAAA
Chain of Muscarinic acetylcholine receptor M1 (Homo sapiens) (P11229 whole entry, looked up): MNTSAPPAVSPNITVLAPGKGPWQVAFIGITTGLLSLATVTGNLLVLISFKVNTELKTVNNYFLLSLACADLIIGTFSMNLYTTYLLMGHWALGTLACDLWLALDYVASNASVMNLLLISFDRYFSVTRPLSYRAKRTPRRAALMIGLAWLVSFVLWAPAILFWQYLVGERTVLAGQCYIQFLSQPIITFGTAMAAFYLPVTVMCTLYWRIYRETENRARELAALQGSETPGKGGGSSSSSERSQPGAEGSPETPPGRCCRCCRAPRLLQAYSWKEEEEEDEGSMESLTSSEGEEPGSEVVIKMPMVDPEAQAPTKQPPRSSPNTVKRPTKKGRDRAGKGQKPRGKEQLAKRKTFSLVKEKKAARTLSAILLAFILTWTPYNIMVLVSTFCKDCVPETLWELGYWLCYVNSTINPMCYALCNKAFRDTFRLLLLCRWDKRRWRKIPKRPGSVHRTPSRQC
Chain of Muscarinic acetylcholine receptor M2 (Homo sapiens) (P08172 whole entry, looked up): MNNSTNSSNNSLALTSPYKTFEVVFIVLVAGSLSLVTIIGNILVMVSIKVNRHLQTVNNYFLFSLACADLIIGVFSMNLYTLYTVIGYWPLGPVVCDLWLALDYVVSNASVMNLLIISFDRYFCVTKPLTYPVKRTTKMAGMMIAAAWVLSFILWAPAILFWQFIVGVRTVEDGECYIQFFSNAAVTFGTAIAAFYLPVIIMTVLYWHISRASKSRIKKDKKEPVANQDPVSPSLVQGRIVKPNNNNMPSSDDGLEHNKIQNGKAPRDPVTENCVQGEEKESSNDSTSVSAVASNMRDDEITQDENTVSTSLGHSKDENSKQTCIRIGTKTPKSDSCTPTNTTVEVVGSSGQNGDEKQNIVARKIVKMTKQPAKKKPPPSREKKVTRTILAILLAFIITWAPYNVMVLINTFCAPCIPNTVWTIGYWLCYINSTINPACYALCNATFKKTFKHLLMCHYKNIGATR
Chain of Muscarinic acetylcholine receptor M3 (Homo sapiens) (P20309 whole entry, looked up): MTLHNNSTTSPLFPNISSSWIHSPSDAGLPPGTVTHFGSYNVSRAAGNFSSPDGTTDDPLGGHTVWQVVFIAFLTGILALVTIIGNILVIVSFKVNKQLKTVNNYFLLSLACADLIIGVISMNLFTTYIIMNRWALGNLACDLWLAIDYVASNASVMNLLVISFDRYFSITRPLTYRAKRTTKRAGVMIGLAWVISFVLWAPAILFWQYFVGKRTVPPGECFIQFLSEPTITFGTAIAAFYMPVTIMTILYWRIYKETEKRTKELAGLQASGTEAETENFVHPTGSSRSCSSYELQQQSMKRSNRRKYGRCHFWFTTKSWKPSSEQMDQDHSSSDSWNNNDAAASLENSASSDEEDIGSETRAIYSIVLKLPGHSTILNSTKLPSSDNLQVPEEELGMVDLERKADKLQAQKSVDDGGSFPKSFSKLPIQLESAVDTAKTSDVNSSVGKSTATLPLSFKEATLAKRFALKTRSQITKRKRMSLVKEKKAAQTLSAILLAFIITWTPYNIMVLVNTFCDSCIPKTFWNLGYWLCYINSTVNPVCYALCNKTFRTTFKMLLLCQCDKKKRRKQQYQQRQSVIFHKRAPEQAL
Chain of human Neurokinin, NK2 Receptor, TACR2 (gene 6865) (P21452 whole entry, looked up): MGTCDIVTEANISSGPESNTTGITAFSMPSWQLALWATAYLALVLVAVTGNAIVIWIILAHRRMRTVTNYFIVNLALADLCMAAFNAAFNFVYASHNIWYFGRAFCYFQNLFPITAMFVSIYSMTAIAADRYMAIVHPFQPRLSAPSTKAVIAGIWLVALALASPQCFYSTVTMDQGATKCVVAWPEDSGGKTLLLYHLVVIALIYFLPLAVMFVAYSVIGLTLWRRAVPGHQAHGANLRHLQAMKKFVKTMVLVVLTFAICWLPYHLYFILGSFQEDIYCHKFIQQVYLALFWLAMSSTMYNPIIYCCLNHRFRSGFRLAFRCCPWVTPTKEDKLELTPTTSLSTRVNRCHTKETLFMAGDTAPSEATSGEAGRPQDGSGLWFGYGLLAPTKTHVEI
Chain of Muscarinic acetylcholine receptor M5 (Homo sapiens) (P08912 whole entry, looked up): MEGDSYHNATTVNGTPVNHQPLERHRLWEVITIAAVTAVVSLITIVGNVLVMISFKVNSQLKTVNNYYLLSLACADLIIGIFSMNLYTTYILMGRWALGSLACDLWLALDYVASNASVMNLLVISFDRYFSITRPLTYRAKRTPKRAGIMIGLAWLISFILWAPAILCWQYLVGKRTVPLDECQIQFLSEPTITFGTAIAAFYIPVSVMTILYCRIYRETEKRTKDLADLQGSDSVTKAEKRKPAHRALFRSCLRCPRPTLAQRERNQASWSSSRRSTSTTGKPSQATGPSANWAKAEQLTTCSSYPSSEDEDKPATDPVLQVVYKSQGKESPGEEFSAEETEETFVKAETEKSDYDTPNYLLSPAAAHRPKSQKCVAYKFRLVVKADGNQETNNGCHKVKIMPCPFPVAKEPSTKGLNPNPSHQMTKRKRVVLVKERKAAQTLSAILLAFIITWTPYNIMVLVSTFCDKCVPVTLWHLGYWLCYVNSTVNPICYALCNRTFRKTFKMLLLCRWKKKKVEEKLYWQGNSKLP
Chain of human Neuropeptide Receptor Y1 (NPY1), NPY1R (gene 4886) (P25929 whole entry, looked up): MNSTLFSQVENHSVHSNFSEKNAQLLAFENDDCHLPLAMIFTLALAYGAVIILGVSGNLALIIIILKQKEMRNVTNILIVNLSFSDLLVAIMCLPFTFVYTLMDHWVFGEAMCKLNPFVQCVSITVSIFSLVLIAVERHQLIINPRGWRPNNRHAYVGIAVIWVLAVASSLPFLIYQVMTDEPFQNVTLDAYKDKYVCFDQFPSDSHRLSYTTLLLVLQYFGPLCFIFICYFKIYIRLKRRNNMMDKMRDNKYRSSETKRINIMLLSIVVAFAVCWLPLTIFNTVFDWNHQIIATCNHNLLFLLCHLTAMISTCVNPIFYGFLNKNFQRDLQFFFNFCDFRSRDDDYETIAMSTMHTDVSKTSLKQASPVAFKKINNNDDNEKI
Chain of human Dopamine Receptor D2 (DRD2), DRD2 (gene 1813) (P14416 whole entry, looked up): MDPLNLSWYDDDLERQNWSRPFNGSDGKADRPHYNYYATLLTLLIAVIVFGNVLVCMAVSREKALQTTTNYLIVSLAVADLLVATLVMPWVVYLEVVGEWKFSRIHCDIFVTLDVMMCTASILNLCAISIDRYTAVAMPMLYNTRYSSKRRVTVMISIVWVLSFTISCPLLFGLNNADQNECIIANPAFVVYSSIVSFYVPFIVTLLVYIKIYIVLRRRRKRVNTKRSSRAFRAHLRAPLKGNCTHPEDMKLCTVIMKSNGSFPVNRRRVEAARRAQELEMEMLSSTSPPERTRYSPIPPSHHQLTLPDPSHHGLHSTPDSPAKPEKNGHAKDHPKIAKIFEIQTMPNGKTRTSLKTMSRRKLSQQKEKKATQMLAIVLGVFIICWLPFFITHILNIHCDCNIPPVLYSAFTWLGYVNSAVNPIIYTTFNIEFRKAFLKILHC

Consider `Nc1cc(Cl)cc(C(=O)O)c1Cl`, for which the molecule was classed as inactive in [1].

Take `O=C(Oc1ccc(Br)cc1)N1CCN2CCC1CC2`: the AC50 was 12.5 µM (active) in [2]; 19.4 µM (active) in experiment [3]; 16.8 µM (active) in experiment [4]; 15.3 µM (active) in experiment [5]; 15.7 µM (active) in [6].

Consider `CCOC(=O)[C@]1(c2ccccc2)Oc2ccccc2[C@@H]1N`, for which the AC50 in experiment [7] was 0.0481 µM (active); in experiment [8], 0.0323 µM (active); in experiment [9] it was 0.471 µM (active); in [10], 2.66 µM (active); in experiment [2], 6.04 µM (active); in [3], 13.3 µM (active). The half-maximal activity concentration (AC50) in experiment [4] was 3.28 µM (active); in experiment [5], 13.3 µM (active); in [6], 4.93 µM (active); in experiment [12], 16.5 µM (active). For the same molecule, the result in experiment [11] was inactive.

Regarding `Oc1ccc2ccc3cccc4ccc1c2c34`, the molecule was called inactive in [13] and in experiment [1].

Consider `c1ccc(C2CO2)cc1` (stereo unspecified), for which the outcome in experiment [6] was inactive.

Take `[Cl-].[Cl-].[Hg+2]`: the AC50 was 1.76 µM (active) in experiment [7]; 6.76 µM (active) in [14]; 0.354 µM (active) in experiment [8]; 19 µM (active) in experiment [15]; 0.193 µM (active) in experiment [10]; 1.47 µM (active) in [2]. For the same molecule, the AC50 in experiment [3] was 0.579 µM (active); in experiment [4] it was 1.48 µM (active); in experiment [5], 4.13 µM (active); in experiment [6], 0.428 µM (active); in experiment [16] it was 14.7 µM (active); in [17], 8.85 µM (active). The AC50 was 0.838 µM (active) in experiment [13], 0.275 µM (active) in experiment [12] and 0.321 µM (active) in [18]. For the same molecule, in experiment [1], the outcome was inactive.

As to `CCCCCCCCCCCCCN1CC(C)OC(C)C1` (stereo unspecified), the molecule was classed as inactive in [5].

Consider `CCOc1cccc(C2(N3CCN(c4ccccc4)CC3)CCC(C)CC2)c1` (stereo unspecified), for which, in experiment [16], the outcome was inactive.

For the molecule `CN(C)C(=O)Nc1ccc(Cl)cc1`, the result in experiment [1] was inactive.

For the molecule `CC(C)(C)C(O)(CCc1ccc(Cl)cc1)Cn1cncn1` (stereo unspecified), the AC50 in experiment [13] is 13.1 µM (active). Also, the result in [1] was inactive.

Take `Cc1cc(N=Nc2ccccc2C)ccc1N`: in [7], the AC50 was 25 µM (active).

`COC(=O)Nc1nc2ccccc2[nH]1`: the outcome in experiment [17] was inactive.

Regarding `CCCCCOC(=O)c1ccccc1C(=O)OCCCCC`, the outcome in experiment [3], in experiment [12] and in experiment [18] was inactive.
